Results on 13 compounds are retold here after PubChem BioAssay AID651642 (Sanford-Burnham Center for Chemical Genomics, 2012).

Activity calls are given as the source filed them.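 Rule for the calls: active = average half-effect concentration of 10 µM or less in every one of the four cell panels; inactive = the rest.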

In the experiment the test system is HL-1. The experiment can be described thus: cardiomyocyte survival under oxidative or metabolic stress – cell-based, panel, H9c2 and HL-1, H2O2, 2-deoxyglucose, ATP luminescence, SAR follow-up (AID 651642). The following applies: H9c2/HL-1 cardiomyocyte 2-deoxyglucose damage, mean of runs, with 2-deoxyglucose.

Regarding `COc1ccc2nc(-c3cc(OC)c(OC)c(OC)c3)cc(C(=O)NCC(=O)Nc3ccc(C(C)=O)cc3)c2c1`, the call was active.

Regarding `CCOC(=O)c1cccc(NC(=O)CNC(=O)c2cc(-c3cc(OC)c(OC)c(OC)c3)nc3ccc(F)cc23)c1`, the outcome was active.

Take `COc1ccc2c(c1OC)C(=O)N1c3ccccc3C(=O)N(Cc3ccccc3Br)C21` (stereo not drawn): the compound was called inactive.

On to `CCOC(=O)c1cccc(NC(=O)c2cc(-c3cc(OC)c(OC)c(OC)c3)nc3cc(Cl)ccc23)c1`, for which the call was inactive.

`COc1cc(-c2cc(C(=O)NCC(=O)Nc3cccc(C(C)=O)c3)c3cccc(Cl)c3n2)cc(OC)c1OC`: the compound was classed as active.

`COC(=O)CNC(=O)c1cccc(NC(=O)c2cc(-c3cc(OC)c(OC)c(OC)c3)nc3ccccc23)c1`: the call was active.

As for `COc1cc(-c2cc(C(=O)Nc3cccc(C(C)=O)c3)c3ccccc3n2)cc(OC)c1OC`, the result was active.

With `COc1cc(-c2cc(C(=O)Nc3cccc(C(=O)Nc4ccccc4)c3)c3ccccc3n2)cc(OC)c1OC`, the result was active.

On to `COc1cc(-c2cc(C(=O)Nc3cccc(C(N)=O)c3)c3ccccc3n2)cc(OC)c1OC`, for which the compound was classed as inactive.

For the compound `CCOC(=O)c1cccc(NC(=O)CNC(=O)c2cc(-c3cc(OC)c(OC)c(OC)c3)nc3ccc(OC)cc23)c1`, the compound was classed as active.

On to `COc1cc(-c2cc(C(=O)NCC(=O)Nc3ccc(C(C)=O)cc3)c3cc(C)ccc3n2)cc(OC)c1OC`, for which the result was active.

For the compound `COc1ccc2c(c1OC)C(=O)N1c3ccccc3C(=O)N(Cc3ccccc3C)C21` (stereo not drawn), the compound was classed as active.

For `CCOC(=O)c1cccc(NC(=O)CNC(=O)c2cc(-c3cc(OC)c(OC)c(OC)c3)nc3ccc(C)cc23)c1`, the call was active.
